Source: PubChem BioAssay (Tox21)
Where “and” joins values, the source holds several entries; their conditions need not be identical. Equal entries are not always repeated. Records with an inconclusive call do not appear. Entries that show only a call come without a potency. More than one record can exist for a structure, and the calls need not agree. Calls of active or inactive are those of the source. Calls come from the whole dose curve; as a rule, active = well fitted activation curve with a large enough effect in the repeat runs; inconclusive = weak or mixed curves; inactive = no such curve, though single readings can be large or run the other way.

target: Aryl hydrocarbon receptor (Homo sapiens) (UniProt P35869); experiment: qHTS assay to identify small molecule that activate the aryl hydrocarbon receptor (AhR) signaling pathway (AID 743085); conditions: HepG2 AhR-luc (HG2L7.5c1), luciferase, 24 h; series mostly up to 70.3 µM; note: nearly all actives have a fitted effect of over 15% in size;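 for activation: HG2L7.5c1 human HepG2 liver cells with stably integrated DRE-driven firefly reporter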
Sequence (P35869 whole entry, looked up): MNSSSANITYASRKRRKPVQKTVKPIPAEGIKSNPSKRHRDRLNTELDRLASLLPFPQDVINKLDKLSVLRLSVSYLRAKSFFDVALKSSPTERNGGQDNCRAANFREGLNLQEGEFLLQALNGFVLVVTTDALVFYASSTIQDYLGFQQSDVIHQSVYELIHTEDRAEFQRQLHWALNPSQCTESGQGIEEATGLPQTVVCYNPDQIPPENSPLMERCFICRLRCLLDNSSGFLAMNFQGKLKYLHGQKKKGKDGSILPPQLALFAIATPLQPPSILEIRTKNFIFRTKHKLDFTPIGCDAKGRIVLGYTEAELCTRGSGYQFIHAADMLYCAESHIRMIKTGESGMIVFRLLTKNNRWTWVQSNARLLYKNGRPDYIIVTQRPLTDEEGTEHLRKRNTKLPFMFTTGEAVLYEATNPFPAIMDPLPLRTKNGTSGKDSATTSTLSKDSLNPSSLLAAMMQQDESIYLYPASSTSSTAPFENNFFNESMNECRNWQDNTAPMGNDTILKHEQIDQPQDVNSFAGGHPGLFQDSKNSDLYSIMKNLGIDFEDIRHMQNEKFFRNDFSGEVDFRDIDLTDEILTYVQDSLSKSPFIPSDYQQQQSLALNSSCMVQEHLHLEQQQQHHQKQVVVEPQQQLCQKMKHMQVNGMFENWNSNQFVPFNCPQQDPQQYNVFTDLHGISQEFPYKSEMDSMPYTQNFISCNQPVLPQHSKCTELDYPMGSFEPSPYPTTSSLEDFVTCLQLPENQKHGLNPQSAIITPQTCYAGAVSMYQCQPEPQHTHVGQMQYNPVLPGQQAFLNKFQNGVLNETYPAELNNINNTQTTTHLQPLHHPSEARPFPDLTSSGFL
Text: U.S. Tox21 Program National Center for Advancing Translational Sciences [NCATS] NIH Chemical Genomics Center [NCGC] U.S. Environmental Protection Agency [EPA] National Institutes of Environmental Health Sciences [NIEHS] National Toxicology Program [NTP] U.S. Food and Drug Administration [FDA] Tox21 Assay overview: The Aryl hydrocarbon Receptor (AhR), a member of the family of basic helix-loop-helix transcription factors, is crucial to adaptive responses to environmental changes. AhR mediates cellular responses to environmental pollutants such as aromatic hydrocarbons through induction of phase I and II enzymes but also interacts with other nuclear receptor signaling pathways. A cell based HepG2-AhR-luc assay (HG2L7.5c1 cell line, developed by Dr. Michael S. Denison, University of California at Davis, was used to assess the activation of AhR. HepG2 (human hepatocellular carcinoma) cells were stably transfected with an Ah receptor-responsive firefly luciferase reporter gene plasmid containing 20 dioxin responsive elements and luciferase reporter gene. Increased luciferase activity can be used to identify the compounds that induce AhR activation.
Tox21 Assay Protocol Summary: 4000 cells in 5 uL/well were dispensed into white wall/solid bottom 1536-well plates using a Multidrop Combi (Thermo Fisher Scientific Inc., Waltham, MA) dispenser. After the assay plates were incubated at 37C for 5 h, 23 nL of compound or DMSO vehicle was transferred to the assay plates by a pintool station (Kalypsys, San Diego, CA). The plates were incubated at 37C for 24 hr. After 1 ul/well of CellTiter-Fluor reagent (Promega, Madison, WI) was added into the assay plates using a Flying Reagent Dispenser (FRD) (Aurora Discovery, CA), the assay plates were incubated at 37C for 30 min. The fluorescence intensity in the plates was measured using a ViewLux plate reader (PerkinElmer, Shelton, CT), followed by the addition of 4 uL of ONE-Glo Luciferase Assay reagent (Promega) using an FRD (Aurora Discovery). After the assay plates were incubated at room temperature for 30 min, luminescence intensity was measured using a ViewLux plate reader (Perkin Elmer).
Potency is the fitted concentration of half-maximal effect.

SMILES | Potency
CCCCCCO | inactive
CC(C)(Oc1ccc(CCNC(=O)c2ccc(Cl)cc2)cc1)C(=O)O | inactive
CN1C(=O)CC[C@H]1c1cccnc1 | inactive
CC(=O)OCc1ccccc1 | inactive
CC(C)(C)c1cc(Cc2cc(C(C)(C)C)c(O)c(C(C)(C)C)c2)cc(C(C)(C)C)c1O | inactive
C[C@]12CCC(=O)C=C1CC[C@@H]1[C@@H]2[C@@H](O)C[C@@]2(C)[C@H]1CC[C@]2(O)C(=O)CO | inactive
CC1(C)S[C@@H]2[C@H](NC(=O)COc3ccccc3)C(=O)N2[C@H]1C(=O)O | inactive
CC(=O)CCC=C(C)C | inactive
CCCCCC(=O)O | inactive
Nc1ccc(Cl)c(N)c1 | 19.4 µM (active) and 7.7 µM (active)
CC(=O)OC1CC(C)OC(C)O1 (stereo not given) | inactive
O=C1c2ccccc2CCc2ccccc21 | inactive
COc1ccc(CCC(C)=O)cc1 | inactive
Cc1ccc2ncccc2c1 | inactive
CC(=O)c1ccc(O)cc1 | inactive
CCc1ccccc1CC | inactive
OCc1cccc(Oc2ccccc2)c1 | inactive
c1ccc2c(c1)Cc1ccccc1-2 | inactive
C[Si]1(C)O[Si](C)(C)O[Si](C)(C)O[Si](C)(C)O1 | inactive
CC(C)(C#N)c1cc(Cn2cncn2)cc(C(C)(C)C#N)c1 | inactive

SMILES | Potency
O=C(O)c1cc2ccccc2cc1O | 60.7 µM (active) and 30.6 µM (active)
CCOCC(=O)O | inactive
Cc1ccc([N+](=O)[O-])cc1S(=O)(=O)O | inactive
CCCCC(C=O)CC (stereo not given) | inactive
CC(C)OP(=O)(CP(=O)(OC(C)C)OC(C)C)OC(C)C | inactive
O=c1[nH]cnc2[nH]ncc12 | inactive
NC(=S)NNC(N)=S | inactive
N#Cc1ccccc1 | inactive
C=C(C)[C@H]1CC=C(C)C(=O)C1 | inactive
C=C(C)CNCC | inactive
Cc1ccc(S(=O)(=O)N=C=O)cc1 | inactive
NCCN1CCNCC1 | inactive
OC1C(O)C(O)C(O)C(O)C1O (stereo not given) | inactive
CCCCCCCCCCCC(=O)OC | inactive
CC1(C)OC[C@@H]2O[C@@]3(C(=O)O)OC(C)(C)O[C@H]3[C@@H]2O1 | inactive
NCCCCCCN | inactive
CC(O)CC(C)(C)O (stereo not given) | inactive
COc1ccc(OC)cc1 | inactive
C=CCc1ccc(OC)c(OC)c1 | inactive
